High-throughput results (PubChem BioAssay)
EPAC1 antag = antagonists of human EPAC1. EPAC1 GEF assay, Rap1b-BODIPY-GDP exchange fluorescence. Potency, µM (highest dose often 115 µM), inactives show top-dose activity change, negative = inhibition, most hits filed as inhibitors. 360,000 tested, 0.14% active;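 note: potency is the fitted concentration of half-maximal effect; plate controls were vehicle for no effect and positive control for full effect; nearly all actives have a fitted effect of over 50% in size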
EPAC2 antag = antagonists of human EPAC2 | Q8WZA2 | EPAC2 GEF exchange of Rap1B-BODIPY-GDP, fluorescence | Potency, µM (doses to about 114 µM), inactives show at the top dose activity, negative = inhibition, usual class: inhibitors | 360,000 tested, 0.18% active | AID 720708; note: potency is the fitted concentration of half-maximal effect; % is set by controls: 0 for no effect and ±100 for the full control effect; nearly all actives have a fitted effect of over 45% in size
EPAC2 ag = EPAC2 (human) agonism | Potency, µM (top dose mostly 154 µM), without a hit: at the highest dose activation, usual class: activators | EPAC2 activation, biochemical qHTS; response scale: 100% = 6.5 mM cAMP response | 360,000 tested, 0.079% active | AID 720711 | Q8WZA2; note: potency is the fitted concentration of half-maximal effect; nearly all actives have a fitted effect of over 50% in size
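qHTS, titration series. 100 nM EPAC2 / 250 nM Rap1B-BODIPY-GDP / 50 uM GDP; RT; ex 480/em 540 nm, 5-min reads to 30 min. Norm. to 6.5 mM cAMP = activation.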
TSHR antag = blocks TSH signaling through the human TSH receptor; TSHR-expressing cells, TSH-stimulated cAMP HTRF, 2 h; stronger effect = lower value; activity change, negative = inhibition, % at 11.5 µM; 330,000 tested, 0.2% active; AID 504810;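 active = activity change below a set negative limit, meaning inhibition stronger than a set level, cut at about -70% in these data; inconclusive = activity change between two set negative limits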; note: % is set by controls: 0 for no effect and ±100 for the full control effect
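Antagonism was scored as loss of TSH-driven cAMP in TSHR cells, stimulated with 4nM TSH (EC80) for 2 hours at 37 deg C and detected by homogeneous HTRF competition immunoassay.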
EPAC1 ag = activates human EPAC1 exchange factor | 360,000 tested, 0.073% active | EPAC1 agonist qHTS, biochemical assay; response scale: 100% = response to 6.5 mM cAMP | O95398 | AID 720707 | Potency, µM (series often up to 154 µM), inactives show at the top dose activation, usual class: activators; note: potency is the fitted concentration of half-maximal effect; nearly all actives have a fitted effect of over 60% in size
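EPAC1 100 nM, Rap1B–BODIPY-GDP 250 nM, unlabeled GDP 50 uM; compound titration; 5 min RT; kinetic read ex480/em540 at 5-min intervals ×30 min; data normalized to 6.5 mM cAMP agonist control.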
PTHR1 agonist = PTHR1 (human) receptor agonism | AID 743266 | Q03431 | HEK293 GP2 PTHR1 cells, GloSensor cAMP luminescence, 1 h | 410,000 tested, 0.075% active | Potency, µM (highest dose often 115 µM), inactives show top-dose activation, hits mostly activators; note: potency is the fitted concentration of half-maximal effect; nearly all actives have a fitted effect of over 55% in size
Target sequence (Q03431 whole entry, looked up): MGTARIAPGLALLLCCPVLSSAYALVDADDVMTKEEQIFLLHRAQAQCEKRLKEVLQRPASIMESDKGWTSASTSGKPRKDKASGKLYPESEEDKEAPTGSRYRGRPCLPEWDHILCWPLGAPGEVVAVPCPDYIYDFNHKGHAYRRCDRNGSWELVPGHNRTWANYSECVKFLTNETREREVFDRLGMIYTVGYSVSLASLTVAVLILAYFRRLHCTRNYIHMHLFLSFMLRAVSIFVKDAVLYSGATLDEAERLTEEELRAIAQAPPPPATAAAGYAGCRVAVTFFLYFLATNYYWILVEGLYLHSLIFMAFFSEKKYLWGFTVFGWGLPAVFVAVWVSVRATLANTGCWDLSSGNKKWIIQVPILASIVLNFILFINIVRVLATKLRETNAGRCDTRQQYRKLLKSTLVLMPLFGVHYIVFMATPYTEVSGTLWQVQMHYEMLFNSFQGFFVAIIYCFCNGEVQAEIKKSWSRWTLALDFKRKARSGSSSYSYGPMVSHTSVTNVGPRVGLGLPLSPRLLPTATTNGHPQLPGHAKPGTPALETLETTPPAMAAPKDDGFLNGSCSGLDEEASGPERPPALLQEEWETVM
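HEK-293-derived GP2 cells expressing PTHR1 and a GloSensor cAMP reporter, 3,000/well, plated overnight, given luciferin plus IBMX (each 0.5 mM as added) for 1 h at 37 °C, then compound for 1 h at 37 °C. Luminescence was read after 15 min at room temperature.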
Numbers without * were called inactive; [ ] = dose if it differs, or a comment. Only some compounds are listed: those with a hit (about 0.5% of all), similar ones and a draw of the others. Unless noted, calls come from the whole dose curve; as a rule, active = well fitted curve in the direction sought with a large enough effect; inconclusive = small, poorly fitted or top-dose-only effect, or another doubt; inactive = no such curve, though single readings can be large; an effect the other way counts as inactive or inconclusive.

What do the screens show for `O=C(CSc1nc2nc[nH]c2c(=O)[nH]1)NC1CCCCC1`?
EPAC1 antag: -4%; EPAC2 antag: 2%; EPAC2 ag: -4%; TSHR antag: -1; EPAC1 ag: -4%; PTHR1 agonist: inactive

Results for CC[C@@H](C)[C@H]1O[C@]2(CC[C@H]1C)C[C@@H]1C[C@@H](CC=C(C)[C@@H](O[C@H]3C[C@H](OC)[C@@H](O[C@H]4C[C@H](OC)[C@@H](O)[C@H](C)O4)[C@H](C)O3)[C@@H](C)C=CC=C3CO[C@@H]4[C@H](O)C(C)=C[C@@H](C(=O)O1)[C@]34O)O2 ?
TSHR antag: -18

Results for Cc1ccc([C@H]2C(C(=O)O)=CC[C@@H](c3ccc(C(C)C)cc3)N2S(=O)(=O)c2ccc(C)cc2)cc1 ?
EPAC1 antag: inconclusive; EPAC2 antag: inconclusive; EPAC2 ag: 10%; TSHR antag: 14; EPAC1 ag: -10%; PTHR1 agonist: -49%

What do the screens show for `Cc1cc2ccccn2c1C(=O)c1ccccc1Br`?
EPAC1 antag: 1%; EPAC2 antag: 13µM*; EPAC2 ag: 21%; TSHR antag: -7; EPAC1 ag: 5%; PTHR1 agonist: -25%

How did CCCCc1nn2c(=O)cc(COC(=O)c3ccccc3NC(=O)c3cccs3)nc2s1 do in these assays?
PTHR1 agonist: -7%

How did COCCCNc1c2c3c(cccc3[nH]c1=O)C(=O)c1ccccc1-2 do in these assays?
EPAC1 antag: inactive; EPAC2 antag: inactive; EPAC2 ag: 100µM*; TSHR antag: -2; EPAC1 ag: 100µM*; PTHR1 agonist: -37%

How did CNc1c(NC(=O)c2ccc(OC)c(OC)c2)c(=O)oc2ccccc12 do in these assays?
PTHR1 agonist: -17%

Results for COc1ccc(/C=N/NC(=O)c2[nH]c3ccc(Cl)cc3c2-c2ccccc2)c(C(=O)O)c1OC ?
EPAC1 antag: -16%; EPAC2 antag: 3%; EPAC2 ag: -2%; TSHR antag: -9; EPAC1 ag: -4%; PTHR1 agonist: -5%

Results for N[C@@H](Cc1cc(I)c(Oc2cc(I)c(O)c(I)c2)c(I)c1)C(=O)O ?
EPAC1 antag: inconclusive; EPAC2 antag: 6%; EPAC2 ag: 3%; EPAC1 ag: -24%; PTHR1 agonist: -6%

What do the screens show for `O=[N+]([O-])c1ccc(S(=O)(=O)c2ccccc2)nc1`?
EPAC1 antag: inconclusive; EPAC2 antag: 4%; EPAC2 ag: 12%; TSHR antag: -98*; EPAC1 ag: 10%; PTHR1 agonist: -59%

How did COc1cccc(-c2cc(C(=O)Nc3cc(C)n(Cc4ccc(Cl)cc4)n3)no2)c1 do in these assays?
EPAC1 antag: -1%; EPAC2 antag: -1%; EPAC2 ag: 17%; TSHR antag: -74*; EPAC1 ag: 16%; PTHR1 agonist: -36%

Results for Cc1ccccc1OCCC(=O)OCC(=O)NNC(=O)c1cccs1 ?
EPAC1 antag: 5%; EPAC2 antag: 5%; EPAC2 ag: 5%; TSHR antag: -10; EPAC1 ag: 5%; PTHR1 agonist: 14%

Results for COc1ccc2c(c1)CCC1C2CC[C@@]2(C)C1CC[C@@H]2NCCCCCCN1C(=O)CCC1=O (stereo partly drawn) ?
TSHR antag: -36

How did CC1CCN(Cc2c(C(=O)N/N=C/c3cc(Cl)ccc3O)nnn2-c2nonc2N)CC1 do in these assays?
EPAC1 antag: -8%; EPAC2 antag: -7%; EPAC2 ag: 1%; TSHR antag: -100*; EPAC1 ag: 1%; PTHR1 agonist: -6%

How did O=S(=O)(NCC(c1ccccc1)N1CCc2ccccc21)c1ccc(Cl)cc1 (stereo not drawn) do in these assays?
PTHR1 agonist: -59%

Results for Cc1ccc(Cl)c2sc(N3CCN(C(=O)c4ccco4)CC3)nc12 ?
EPAC1 antag: -8%; EPAC2 antag: -2%; EPAC2 ag: 0%; TSHR antag: -5; EPAC1 ag: 100µM*; PTHR1 agonist: -34%

What do the screens show for `COc1ccc(-n2nc(C(=O)NCC(=O)Nc3cc(OC)c(OC)c(OC)c3)c3ccccc3c2=O)cc1OC`?
EPAC1 antag: -7%; EPAC2 antag: 6%; EPAC2 ag: 2%; TSHR antag: -117*; EPAC1 ag: 2%; PTHR1 agonist: -6%

Results for CCOc1ccc(C(=O)Nc2ccc3nc(Nc4cccc(C(F)(F)F)c4)cc(C)c3c2)cc1OCC ?
PTHR1 agonist: inactive

Results for CCOc1ccc(NC(=O)CN2CCN(C3CCCCC3)C(=O)C2=O)cc1 ?
PTHR1 agonist: 3%

How did CN1CCS/C1=C\C=C1/SC(=S)N(CC(=O)O)C1=O do in these assays?
EPAC1 antag: -29%; EPAC2 antag: 4%; EPAC2 ag: inconclusive; TSHR antag: -31; EPAC1 ag: 22µM*; PTHR1 agonist: inactive

Results for CC(=O)N1c2ccc(S(=O)(=O)NCCC(=O)Nc3ccccc3C)cc2CC1C (stereo not drawn) ?
EPAC1 antag: -11%; EPAC2 antag: -1%; EPAC2 ag: 11%; TSHR antag: -133*; EPAC1 ag: 10%; PTHR1 agonist: inactive

Results for O=C1S/C(=C/c2ccc(N3CCOCC3)o2)C(=O)N1Cc1ccc(F)cc1 ?
EPAC1 antag: 1%; EPAC2 antag: 11%; EPAC2 ag: inconclusive; TSHR antag: -7; EPAC1 ag: 4%; PTHR1 agonist: inactive

What do the screens show for `O=C(c1ccc2c(c1)OCO2)N1CCN(S(=O)(=O)c2ccc(Cl)cc2)CC1`?
EPAC1 antag: -2%; EPAC2 antag: 10%; EPAC2 ag: 2%; TSHR antag: -96*; EPAC1 ag: -9%; PTHR1 agonist: -40%

How did Cc1c(NC(=O)c2cccc(NC(=O)COc3ccc(C#N)cc3)c2)c(=O)n(-c2ccccc2)n1C do in these assays?
EPAC1 antag: 0%; EPAC2 antag: 13%; EPAC2 ag: 3%; TSHR antag: 13; EPAC1 ag: 3%; PTHR1 agonist: -12%

How did COc1ccc(OC)c(NC(=O)C(C)Oc2ccc(Br)cc2)c1 (stereo not drawn) do in these assays?
EPAC1 antag: -4%; EPAC2 antag: 13µM*; EPAC2 ag: 5%; TSHR antag: -1; EPAC1 ag: 2%; PTHR1 agonist: -1%
